The values that follow come from PubChem BioAssay.

Entries with a potency or affinity are not part of this list. Active and inactive are the calls of the source. Cut-off not given; nearly all actives show IC50 up to about 0.98 µM.

Chain of Calcium-dependent protein kinase 1 (Plasmodium falciparum (isolate 3D7)) (P62344 whole entry, looked up): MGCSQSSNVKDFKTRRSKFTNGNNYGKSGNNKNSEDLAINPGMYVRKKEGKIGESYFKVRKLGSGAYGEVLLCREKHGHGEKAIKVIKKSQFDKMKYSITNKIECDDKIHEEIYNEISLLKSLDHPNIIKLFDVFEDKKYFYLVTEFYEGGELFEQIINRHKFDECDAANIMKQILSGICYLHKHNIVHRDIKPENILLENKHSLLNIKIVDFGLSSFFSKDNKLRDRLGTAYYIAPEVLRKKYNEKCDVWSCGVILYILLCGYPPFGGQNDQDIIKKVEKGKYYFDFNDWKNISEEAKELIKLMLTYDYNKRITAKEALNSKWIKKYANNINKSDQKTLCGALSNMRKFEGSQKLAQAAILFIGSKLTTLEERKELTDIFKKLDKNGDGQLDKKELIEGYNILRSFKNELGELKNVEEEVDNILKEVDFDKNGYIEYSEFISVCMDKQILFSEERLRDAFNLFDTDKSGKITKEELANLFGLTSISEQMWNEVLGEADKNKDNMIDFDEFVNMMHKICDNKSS

The assay addresses Calcium-dependent protein kinase 1 (Plasmodium falciparum (isolate 3D7)) (UniProt P62344). The experiment in a line: PfCDPK1 kinase inhibitors, biochemical, TCAMS library (AID 1159585).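 Further: inhibitors leave more ATP so luminescence rises with inhibition.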 Conditions: recombinant PfCDPK1, Kinase-Glo ATP depletion luminescence. Background: Kinase-Glo reads ATP consumption through a luciferase reaction.
On to `COc1ccc(N2CCN(CCCCNC(=O)c3ccc(NC(=O)c4ccc(Cl)cc4)cc3)CC2)c(OC)c1`, for which the outcome was inactive.

With `Clc1ccc2c(NCCCCCCCCNc3ccnc4cc(Cl)ccc34)ccnc2c1`, the result was inactive.

`CN1CCN(CCCN(Cc2cccc(-c3cccc(CNCCc4ccccc4)c3)c2)C(=O)Nc2ccccc2)CC1`: the outcome was inactive.

Turning to `Cc1nc(-c2cccc(Nc3nccc(NCC(O)c4ccccc4C(F)(F)F)n3)c2)cs1` (stereo not given), the outcome was inactive.

Turning to `COc1ccc(NC(=O)CSc2nc(-c3ccccc3Cl)ns2)cc1`, the result was inactive.

As for `Cc1cnc(NCCc2ccc(F)cc2)nc1N[C@@H](CC(C)C)C(=O)Nc1ccccc1`, the outcome was inactive.

Consider `COc1cc(CNC[C@@H](O)[C@H](Cc2ccccc2)NC(=O)c2cc(C3CCCC3)cc(N3CCCC3=O)c2)cc(OC)c1`, for which the outcome was inactive.

As to `Cc1cccc2[nH]c(-c3ccc(-c4cccc(CNCc5ccccc5)c4)cc3)nc12`, the result was inactive.

With `CN1N=C2c3ccccc3CCC2C1c1ccc(C#N)cc1` (stereo not given), the outcome was inactive.

As for `Cc1c(C(=O)N2CCc3cc4nccc(N5CCN6CCC[C@H]6C5)c4cc32)cnn1-c1ccc(C#N)cc1`, the outcome was inactive.

As to `CCOc1cc(C)ccc1C1CCN(CCCCNC(=O)c2coc(-c3ccc(Cl)cc3)c2)CC1`, the result was inactive.

Regarding `Cc1cc(N[C@@H](Cc2ccccc2)C(=O)NCc2cccs2)nc(NCCOc2ccccc2)n1`, the outcome was inactive.

With `COc1cc(COc2c(C)nc(N)nc2N)cc(OC)c1OC`, the result was inactive.

`O=C(Nc1cccc(CN2CCCN(CC3CC3)CC2)c1)c1ccc(-c2ccccc2)cc1`: the outcome was inactive.

For the compound `C=CCc1cc(Br)ccc1OCCCOc1c(N)nc(N)nc1N`, the outcome was inactive.
